# In PubChem BioAssay AID1240 (Sanford-Burnham Center for Chemical Genomics, 2008):
# Out of some 50,000 compounds screened, about 800 (1.6%) showed an effect of 50% or more. The full list was thinned out, with strong results kept by preference.
# Target: Bcl-2-like protein 10 (Homo sapiens) (UniProt Q9HD36)
# Assay: TR3 peptide-Bcl-B binding displacers, biochemical primary FP assay, phenotype converters (AID 1240);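 also: 0% = Bcl-B with tracer peptide and DMSO and 100% = tracer peptide lacking Bcl-B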
# Conditions: GST-Bcl-B / FITC-TR3 peptide fluorescence polarization; stronger effect = higher value; compound at 3.75 mg/L
# Bcl-2-like protein 10 (Homo sapiens), sequence (Q9HD36 whole entry, looked up): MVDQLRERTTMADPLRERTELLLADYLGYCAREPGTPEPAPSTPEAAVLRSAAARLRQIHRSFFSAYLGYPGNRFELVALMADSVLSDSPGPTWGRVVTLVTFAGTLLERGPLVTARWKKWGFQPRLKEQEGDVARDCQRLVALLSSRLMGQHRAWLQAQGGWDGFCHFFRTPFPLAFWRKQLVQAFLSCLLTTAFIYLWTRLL
row,Compound,displacement
1,N#C/C(=N/Nc1cccc(C(F)(F)F)c1)c1nc(-c2ccccc2)cs1,-4.4%
2,O=C1N=c2ccccc2=C1c1sc(Nc2cccc(Cl)c2Cl)nc1O,15.8%
3,COc1ccc(CCNC(=O)C2CN(S(=O)(=O)c3ccccc3)CCN2S(=O)(=O)c2ccccc2)cc1OC (centres undefined),-2.8%
4,Cc1cc(C)c(C(=O)/C(=C/c2ccc(I)cc2)c2ccccc2)c(=O)[nH]1,-1.1%
5,COc1ccc(Cl)cc1N(CC(=O)N1CCCCC1)S(=O)(=O)c1ccc(C)c([N+](=O)[O-])c1,2.3%
6,O=[N+]([O-])c1ccccc1S(=O)(=O)NCc1ccc2c(c1)OCO2,-3.4%
7,N#C/C(=C\c1ccc(-c2cccc([N+](=O)[O-])c2)o1)C(=O)N1CCOCC1,-3.5%
8,N#C/C(=C\N1CCOCC1)c1ccccc1,-0.9%
9,CCCN=C(C)c1c(C)[nH]n(-c2nc3ccccc3s2)c1=O,68.8%
10,O=C(/C=C/Nc1ccccc1F)c1ccccc1,8.2%
11,CC(C)=N/N=C1/NC(=O)C(CC(=O)Nc2ccc(C)cc2C)S1 (centres undefined),-0.5%
12,Cc1ccc(-n2cnc3sc(C)c(C)c3c2=O)cc1,-0.9%
13,COc1ccc(-n2cnc3cc(Nc4nnc(C)c5ccccc45)ccc32)cc1,0.8%
14,Cc1ccc(-n2nc3cc(C)c(NC(=O)c4cccc(Cl)c4)cc3n2)cc1,-4.2%
15,COc1cccc(N2C(=O)C(=O)/C(=C(\O)c3ccccc3)C2c2ccc([N+](=O)[O-])cc2)c1 (centres undefined),4.1%
16,C/C(=N\Nc1nc(C)cc(-c2ccccc2)n1)c1cccc(N)c1,-15.5%
17,CS(=O)(=O)N(CC(=O)NCc1ccncc1)c1ccc(Oc2ccccc2)cc1,10.2%
18,CSc1ccc(/C=N\NC(=O)COc2ccc(C)cc2)cc1,11.8%
19,CCOc1cc(/C=C2\SC(=S)N(Cc3ccco3)C2=O)ccc1O,-18.8%
20,Cc1ccccc1NC(=O)c1c(N)sc2c1CCCC2,12.7%
21,CCC1=NN2C(=N)/C(=C/c3ccc(-c4cccc(C(=O)O)c4)o3)C(=O)N=C2S1,1.4%
22,COC(=O)c1cc(Cl)c(NC(=O)C(c2ccccc2)c2ccccc2)cc1OC,-16.6%

row,Compound,displacement
1,CCN(Cc1ccccc1)S(=O)(=O)c1ccc(NC(C)=O)cc1,19.2%
2,COc1ccc(/C=C2/SC(NC(C)=O)=NC2=O)c(OC)c1,133%
3,CCc1cc(=O)oc2cc(OC(C)=O)ccc12,12.3%
4,N#C/C(=C\c1ccc(-c2ccc(Cl)c(Cl)c2)o1)C(N)=O,7.8%
5,CC1=Nc2ccccc2/C1=C\c1sc(=S)n(-c2ccccc2)c1O,104%
6,COc1ccc2c(c1OC)C(=O)OC2Nc1ccccc1Br (centres undefined),-5.8%
7,Oc1ccccc1N=Cc1c(O)c(I)cc2oc3c(c12)CCCC3,130%
8,CCOC(=O)c1c(NC(=O)CC2Nc3cc(C)c(C)cc3NC2=O)sc2c1CCCC2 (centres undefined),48.8%
9,O=C(O)c1ccccc1C(=O)c1ccc(Cl)c(N2C(=O)CCC2=O)c1,-1.3%
10,O=C(N(c1cccc(C(F)(F)F)c1)C1C=CS(=O)(=O)C1)C(F)(F)F (centres undefined),14.6%
11,Cc1ccc(-c2ccccc2)n1-c1cccc(C(=O)O)c1,1.2%
12,Cc1cc(NS(=O)(=O)c2ccc(NC(=O)C(Cl)(Cl)Cl)cc2)nc(C)n1,1.3%
13,CN(c1ccccc1C(=O)O)C1SC(=O)N(c2ccccc2)C1=O (centres undefined),138%
14,O=C(/C=C/c1ccc(F)cc1)c1nc2ccccc2s1,-6%
15,Cc1occc1C(=O)N/N=C/c1ccccc1,4.2%
16,O=c1c2c(nc3cc(-c4cccs4)[nH]n13)CCS2,75.8%
17,O=C1NC(=Nc2cccc(O)c2)S/C1=C\c1cccc(O)c1,1.9%
18,CC(=O)CCc1oc2ccc([N+](=O)[O-])cc2c1-c1ccc(C)o1,3.5%
19,COc1ccc(N=C2NC(=O)/C(=C/c3ccc(N(C)C)cc3)S2)cc1,84.9%
20,CCOc1ccc(NC(=O)/C=C/c2ccc(Cl)cc2)cc1,10.1%
21,CCOc1cc(/C=N/NC(=O)c2ccncc2)ccc1OC(=O)c1ccc([N+](=O)[O-])cc1,6.9%
22,CCOc1ccc(/C=C/C(=O)c2ccc(F)cc2)cc1,-0.4%

row,Compound,displacement
1,O=C(NC1CCS(=O)(=O)C1)/C(=C\c1ccc(Br)cc1)NC(=O)c1ccccc1 (centres undefined),1.9%
2,CCOC(=O)C(Cc1cc(C)c(CC(C(=O)OCC)C(=O)OCC)cc1C)C(=O)OCC,-8.7%
3,COc1c(Cl)cc(Cl)cc1/C=C1\SC(NC(C)=O)=NC1=O,74.7%
4,COc1cc(NC(=O)c2ccc(-c3ccc(Cl)cc3)o2)ccc1NC(=O)c1ccco1,-6.5%
5,COc1ccc(CCN=Cc2c(C(F)(F)F)[nH]n(-c3nc4ccccc4s3)c2=O)cc1OC,69.9%
6,COc1cc(C=Nc2c(C)n(C)n(-c3ccccc3)c2=O)c([N+](=O)[O-])cc1OC,130%
7,CC(=O)C1=C(O)C(=O)N(C)C1c1ccccc1[N+](=O)[O-] (centres undefined),2.8%
8,O=C1/C(=C/c2ccc3c(c2)OCO3)SC(=S)N1Cc1ccco1,94.5%
9,O=C(Nc1ccc(NC(=O)c2ccc([N+](=O)[O-])cc2Cl)cc1Cl)c1ccco1,-2%
10,COc1ccc(C(=O)Nc2ccc(Br)cn2)cc1OC,5.1%
11,Cc1cc(C)cc(N2C(=O)NC(=O)/C(=C\c3ccc(N(C)C)cc3)C2=O)c1,127%
12,Cc1cccc(NC(=O)C2C(c3ccccc3)=C2c2ccccc2)c1C,5.5%
13,O=C1N=C(N2CCOCC2)S/C1=C/c1ccc(Cl)cc1,-0.1%
14,Cc1ccc2[nH]c(C)c(CN(C)Cc3ccccc3)c(=O)c2c1,-15.8%
15,CCOc1ccc(C(=O)Nc2ccc3oc(-c4ccncc4)nc3c2)cc1Cl,-9.5%
16,Cn1c2ccccc2c2cc(C3Nc4ccccc4C(=O)N3Cc3ccco3)ccc21 (centres undefined),10.3%
17,O=C1NC(=O)C(=Cc2ccc(-c3cc(Cl)c([N+](=O)[O-])cc3Cl)o2)C(=O)N1,81.2%
18,COc1cccc(-n2c(O)c(C=Nc3cccc(Cl)c3)c(=O)[nH]c2=O)c1,-3.7%
19,COc1cc(C=C2C(=O)NC(=O)NC2=O)ccc1OCc1c(C)no[n+]1[O-],-3.9%
20,O=C(c1ccc(F)cc1)N1CCN(c2cccc(Cl)c2)CC1,2.4%
21,O=C(Nc1ccc2nn(-c3ccc(Cl)cc3)nc2c1)c1ccccn1,91%
22,CCOC(=O)C1=C(O)/C(=C/c2cccnc2)SC1=Nc1ccc([N+](=O)[O-])cc1,55.2%

row,Compound,displacement
1,COC(=O)c1ccc(-c2ccc(/C=C3/SC(=S)N(c4ccccc4)C3=O)o2)cc1,12.6%
2,O=C(COc1ccc(Br)cc1)Nc1ccc2nn(-c3ccc(F)cc3)nc2c1,50.3%
3,CC1CCCCN1C(=O)c1cc2nc(-c3cccs3)cc(C(F)(F)F)n2n1 (centres undefined),18.3%
4,O=c1c(-c2ccccc2)coc2cc(OCc3ccccc3Cl)ccc12,20.7%
5,Cc1ccc(-c2csc(/C(C#N)=C/c3sccc3C)n2)cc1C,11.7%
6,O=C(N/N=C/c1cccs1)C1CC(=O)N(c2ccc(Cl)cc2)C1 (centres undefined),-9.3%
7,CC1=NN(C(=O)c2ccc([N+](=O)[O-])cc2)C(O)(C(F)(F)F)C1 (centres undefined),6.8%
8,CCOc1ccccc1N1CCN(C(=O)C(Sc2ccccc2)c2ccccc2)CC1 (centres undefined),-4.4%
9,CCOC(=O)C1=C(C)N=c2s/c(=C\c3ccc(N(C)C)cc3)c(=O)n2C1c1ccc(OC)c(OC)c1 (centres undefined),-38.5%
10,O=c1c2c(nc3cc(-c4cccs4)[nH]n13)CCCC2,20.5%
11,O=C(NNC(=O)c1cccc(Cl)c1)c1cccc(F)c1,-4.7%
12,O=C(c1ccccc1)c1ccc(N=Cc2ccc([N+](=O)[O-])s2)cc1,8.8%
13,O=C(Nc1ccccc1Cl)c1cncc(Br)c1,118%
14,CNc1cc([N+](=O)[O-])ccc1N/C=C\C(=O)c1ccc2ccccc2c1,14.1%
15,C=C(C)C1CC=C(C)/C(=N/NC(=O)c2cccc(C)c2)C1 (centres undefined),14.9%
16,O=C(Nc1cc(Cl)cc(Cl)c1)c1ccc(-c2ccc([N+](=O)[O-])cc2)o1,5.1%
17,O=C(/C=C\c1ccc(-c2cc(Cl)ccc2Cl)o1)c1ccccc1,24.9%
18,Cc1c(N2C(=O)/C(=C/c3cccs3)SC2=S)c(=O)n(-c2ccccc2)n1C,8.6%
19,COc1ccc(-n2cnc3cc(NS(=O)(=O)c4ccc(C)cc4)ccc32)cc1,-1.2%
20,COc1ccc(/C=C2\SC(=O)NC2=S)cc1,67.8%
21,COc1ccccc1/C=C1/SC(=S)N(Cc2ccccc2)C1=O,16.7%
22,Cc1cc(C)nc(NS(=O)(=O)c2ccc(NC(=O)CSc3ncn[nH]3)cc2)n1,5.3%

row,Compound,displacement
1,COc1cc(/C=C2/C(=N)N3N=C(C(C)C)SC3=NC2=O)cc(Cl)c1OCCOc1ccccc1,-39%
2,O=C(Nc1ccccc1)c1ccccc1N=Cc1ccc(Cl)c([N+](=O)[O-])c1,6.6%
3,CCOC(=O)C1=C(C)N=c2s/c(=C\c3ccccn3)c(=O)n2C1c1ccc(OC)c(OC)c1 (centres undefined),42.1%
4,COc1ccc(C2=C/C(=C\c3cccc(OC(C)=O)c3)C(=O)O2)cc1,25.4%
5,CCCCNC(=O)/C(=C/c1ccc(C)o1)NC(=O)c1ccccc1,13.1%
6,N#C/C(=C\c1ccc(-c2cccc(C(F)(F)F)c2)o1)c1ccc(Cl)cc1,-15.3%
7,O=C(COc1ccc2cc(-c3nc4ccccc4s3)c(=O)oc2c1)OCc1ccccc1,53.3%
8,Cc1ccc(/C=C/C(=O)Nc2cccc3ncccc23)o1,27.1%
9,Cc1ccnc(NC(=O)COc2ccc(Cl)c(C)c2)c1,1.5%
10,COC(=O)c1ccccc1-c1ccc(/C=C2/SC(=S)N(CC(=O)O)C2=O)o1,5.3%
11,Cc1ccc(OCc2nc(-c3cccnc3)no2)c(Br)c1,10.7%
12,O=C(Nc1ccc2nn(-c3ccc(Cl)cc3)nc2c1)c1ccccc1I,7.4%
13,CC1(C)NN(c2ccccc2)C(=S)N1CN1CCOCC1,55.9%
14,CC(=O)Oc1ccccc1/C=C1\C=C(c2ccc(C)cc2)OC1=O,-0.2%
15,O=C(Nc1ccc(Cc2ccncc2)cc1)c1ccc(Br)o1,13.1%
16,COc1ccc(N2C(=O)/C(=C/c3ccc(-c4ccccc4[N+](=O)[O-])o3)SC2=S)cc1,11.9%
17,COc1ccc(OCC(O)CN(C)S(=O)(=O)O)cc1 (centres undefined),-6.7%
18,Cc1ccc2c(c1)C1C=CCC1C(c1ccccc1[N+](=O)[O-])N2 (centres undefined),6.9%
19,CCc1ccc(/C=C(/C#N)c2nc3ccc(C)cc3[nH]2)cc1,3.2%
20,O=C(Nc1ccc2c(c1)OCO2)c1ccccc1[N+](=O)[O-],-5.9%
21,CC1(C)Cc2ccccc2-c2nnc(-c3cccs3)n21,-8.6%
